PLCb3 inh: human PLC-beta3 inhibitors, primary screen, biochemical, fluorescence; 0.18% of 370,000 active; 1-phosphatidylinositol 4,5-bisphosphate phosphodiesterase beta-3 (Homo sapiens), Q01970; Purified PLC-beta3, fluorogenic substrate; AID 720704, 2013; inhibition, % at 12.2 µM; in the data active = inhibition above about 11%;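 note: 0% = median of compound wells on plate and 100% = full blocker control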
PLCg1 inh: PLC-gamma1 enzyme inhibitors, primary screen, biochemical, fluorescence, purified enzyme. fluorogenic substrate. 0.84% of 370,000 active. 1-phosphatidylinositol 4,5-bisphosphate phosphodiesterase gamma-1 (Homo sapiens), P19174. inhibition, % at 12.2 µM; in the data active = inhibition above about 9.5%
bovine MsrA act: bovine MsrA enzyme activators, primary screen, biochemical, absorbance, HTS | Methionine sulfoxide reductase A (Bos taurus) | purified bovine MsrA, absorbance read-out | activation, % at 10.6 µM | 0.3% of 360,000 active | AID 602163, 2012; in the data active = activation above about 7.5%;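 note: 0% = vehicle and 100% = reference activator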
MsrA inhibitor: bovine MsrA enzyme inhibitors, primary screen, biochemical, absorbance, HTS. inhibition, % at 15.5 µM. 0.75% of 360,000 active. Methionine sulfoxide reductase A (Bos taurus). purified bovine MsrA, absorbance read-out;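 note: 0% = vehicle wells with enzyme and 100% = reference inhibitor wells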
MsrA conf: bovine MsrA inhibitors, retest, confirmation, biochemical, absorbance, HTS | shares compounds with MsrA inhibitor | purified bovine MsrA, absorbance read-out | inhibition, % at 15.5 µM | 41% of 2,300 active | AID 651822, 2012;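 note: coupled to thioredoxin reductase with NADPH and selenocystamine and DMSO as substrate; 0% = vehicle only and 100% = full effect of reference inhibitor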
The depositor's hits bear a star. In the library only some 1.9% were active in any assay of this set; here they are far more common. Cut-off read from the data, not from the text of the source, unless noted: active = inhibition above about 4.5%; inactive = the rest.

How did Cn1c2c(c(=O)n(C)c1=O)C(C(F)(F)F)(C(F)(F)F)N=C(C1CCCCC1)N2 do in these assays?
PLCb3 inh: -4; PLCg1 inh: -2; bovine MsrA act: 1; MsrA inhibitor: 15*; MsrA conf: 12*

What do the screens show for `O=C(CCc1c[nH]c2ccccc12)Nc1ccc(Oc2cccnc2)cc1`?
PLCb3 inh: -1; PLCg1 inh: -1; MsrA inhibitor: 0

Results for Cc1ccc(-c2n[nH]c(=S)n2/N=C/c2sccc2C)cc1 ?
PLCb3 inh: 0; PLCg1 inh: 0; bovine MsrA act: 1; MsrA inhibitor: 4.7*; MsrA conf: 3

Results for COCc1c(C(=O)OCC(=O)c2c(N)n(CC(C)C)c(=O)n(C)c2=O)oc2ccccc12 ?
PLCb3 inh: 1; PLCg1 inh: 2; bovine MsrA act: 0; MsrA inhibitor: 0

Results for Cc1ccc(/C=N/NC(=O)c2cccs2)s1 ?
PLCb3 inh: -15; PLCg1 inh: -12; bovine MsrA act: -6; MsrA inhibitor: 6.7*; MsrA conf: 4.9*

How did COc1ccc(C2=NS(=O)(=O)N(C)C(C(=O)N3CCC(C(N)=O)CC3)=C2)cc1 do in these assays?
PLCb3 inh: -134; PLCg1 inh: -116; bovine MsrA act: -4; MsrA inhibitor: 6.1*; MsrA conf: 3

How did COc1cc(/C=N/NC(=O)/C(=C\c2ccc3c(c2)OCO3)NC(=O)c2ccccc2)ccc1O do in these assays?
PLCb3 inh: -17; PLCg1 inh: -16; bovine MsrA act: -7; MsrA inhibitor: 8.7*; MsrA conf: 4.9*

What do the screens show for `COc1cccc(C(O)c2nccn2Cc2ccccc2)c1OC` (stereo unspecified)?
PLCb3 inh: -3; PLCg1 inh: 2; bovine MsrA act: -2; MsrA inhibitor: 12*; MsrA conf: 4

Results for COc1cc(/C=N/N2C(C)CCCC2C)cc(Br)c1O (stereo unspecified) ?
PLCb3 inh: 0; PLCg1 inh: 0; bovine MsrA act: -4; MsrA inhibitor: 3

How did CCCC/C=C1/[C@@H](CC)N(Cc2ccc(OC)cc2OC)C2=N[C@H](c3ccccc3)CC(=O)N21 do in these assays?
PLCb3 inh: 4; PLCg1 inh: 6

What do the screens show for `CCn1c(=S)[nH]c2scc(-c3cccs3)c2c1=O`?
PLCb3 inh: -6; PLCg1 inh: 1; bovine MsrA act: 5; MsrA inhibitor: 3

How did CCC(=O)c1ccc(OCC(=O)NCCC2=CCCCC2)c(OC)c1 do in these assays?
PLCb3 inh: -7; PLCg1 inh: 0; bovine MsrA act: -2; MsrA inhibitor: 2

How did O=C(O)c1ccc(N/N=C/c2c(F)cccc2Cl)cc1 do in these assays?
PLCb3 inh: -12; PLCg1 inh: -5; bovine MsrA act: -6; MsrA inhibitor: 6.5*; MsrA conf: 4

What do the screens show for `Cc1ccc2nc(C3CCCN(C(=O)NCc4ccccc4)C3)[nH]c2c1` (stereo unspecified)?
PLCb3 inh: 3; PLCg1 inh: 8; bovine MsrA act: -2; MsrA inhibitor: 2

How did Oc1[nH]c2ccccc2c1C=Nc1ccccc1 do in these assays?
PLCb3 inh: -5; PLCg1 inh: 1; bovine MsrA act: -3; MsrA inhibitor: 5.1*; MsrA conf: 2

What do the screens show for `O=C(Cc1cccs1)N1CCCC(c2nc3c(nnn3Cc3ccc(F)cc3)c(=O)[nH]2)C1` (stereo unspecified)?
PLCb3 inh: -1; PLCg1 inh: -4; bovine MsrA act: -8; MsrA inhibitor: 3

What do the screens show for `c1ccc2c(c1)nc(-c1ccncc1)n1nnnc21`?
PLCb3 inh: -23; PLCg1 inh: -18; bovine MsrA act: -7; MsrA inhibitor: 13*; MsrA conf: 12*

Results for COc1ccc(-c2cc(C(F)(F)F)n3nc(C(=O)O)nc3n2)cc1 ?
PLCb3 inh: inactive; PLCg1 inh: -422; bovine MsrA act: -5; MsrA inhibitor: 5.1*; MsrA conf: 4

How did CC(=O)NCc1ccc(S(=O)(=O)N/N=C/c2ccc(N(C)C)cc2)cc1 do in these assays?
PLCb3 inh: 6; PLCg1 inh: 0; bovine MsrA act: -4; MsrA inhibitor: 5.6*; MsrA conf: 3

Results for COCCCNC(=O)CSc1nc2c(sc(=S)n2-c2cc(Cl)ccc2OC)c(=O)[nH]1 ?
PLCb3 inh: -4; PLCg1 inh: 4; bovine MsrA act: -14; MsrA inhibitor: 5.8*; MsrA conf: 4

Results for CC(=O)Nc1cc(Cl)c(N=Cc2ccc(O)cc2O)cc1Cl ?
PLCb3 inh: -17; PLCg1 inh: -10; bovine MsrA act: -4; MsrA inhibitor: 1
